# Experimental data from PubChem BioAssay.
# Activity calls are given as the source filed them.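 How the source made its calls: active means GFP response above 150% of the DMSO level; inconclusive means fewer than 70 events counted for a yeast strain; inactive means the rest.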
# Assay: modulators of CIT2-GFP expression in yeast, confirmation, S. cerevisiae, GFP fusion, cherry picks, mother/daughter gates (AID 2274)
# Conditions: S. cerevisiae CIT2-GFP strain, flow cytometry, 3 h; at 10 µM; stronger effect = higher value
row,SMILES,"GFP response, % of DMSO"
1,Cc1ccc(C(=O)OCC(=O)Nc2ccccc2Sc2ccccc2)cc1C,103% (inactive)
2,CCCCCCc1cc2cc(-c3nnc(-c4ccccc4OC)o3)c(=O)oc2cc1O,100% (inactive)
3,O=C(OCn1ncc(Br)c(Br)c1=O)c1ccc(F)cc1,99.3% (inactive)
4,CSc1ccc(-c2cc(=O)c3ccccc3o2)cc1,84.7% (inactive)
5,c1cc2c(cc1C1CCCCC1)c1c3n2CCCNC3CCC1 (stereo not drawn),100% (inactive)
6,CCOC(=O)C1(CCCc2ccccc2)CCN(C(=O)c2cc(C)nn2CC)CC1,102% (inactive)
7,Cn1cnnc1SCC(=O)Nc1nc(-c2ccc(F)cc2)cs1,102% (inactive)
8,O=C1C=C(c2ccccc2)C(=O)N1Nc1ccccc1,92.6% (inactive)
9,S=C(Sc1ccc(Cl)cc1)Sc1ccc(Cl)cc1,112% (inactive)
10,O=C(O)c1ccc(N/N=C/c2c(F)cccc2Cl)cc1,96.4% (inactive)
11,Cc1ccc(-c2csc(NC(=O)c3ccno3)n2)cc1,100% (inactive)
12,Cc1nn(C)cc1C(C)NC(=O)c1cc(COc2ccc(F)c(F)c2)on1 (stereo not drawn),97.8% (inactive)
13,CN(O)/C=c1/ccc2c(n1)C(=O)C=CC=2,167% (active)
14,CCOc1ccc(S(=O)(=O)n2ccnc2C)cc1,104% (inactive)
15,CCCCN(CC)S(=O)(=O)c1ccc(C(=O)Nc2nnc(-c3ccccc3Cl)o2)cc1,98.3% (inactive)
16,Oc1c(CN2CCCCC2)cc(Br)c2cccnc12,102% (inactive)
17,O=C(O)c1ccc(N/N=C/C(Br)=C/c2ccccc2)cc1,90.7% (inactive)
18,Cc1ccc(NC(=O)COc2ccc(Br)cc2C)cc1,97.8% (inactive)
19,CCCn1c(=O)c(C(=O)Nc2ccccc2C(=O)OCC)c(O)c2ccccc21,100% (inactive)
20,N#C/C(C(=O)Nc1ccc(Cl)cc1)=C(/S)Nc1ccccc1,105% (inactive)

row,SMILES,"GFP response, % of DMSO"
1,CN1/C(=C\C(=O)c2cccc(S(=O)(=O)N3CCCCC3)c2)C(C)(C)c2ccccc21,98.3% (inactive)
2,CCn1c(=O)c(C(=O)NCc2ccc(OC)cc2)c(O)c2ccccc21,101% (inactive)
3,C/C(=N/NS(=O)(=O)c1ccccc1)c1ccc(NC(=O)C(F)(F)F)cc1,95% (inactive)
4,CS(=O)(=O)c1nc(-c2ccccc2)cc(C(F)(F)F)n1,95.2% (inactive)
5,CCOc1ccc(/C=C/C(=O)c2c(O)cc(C)oc2=O)cc1,93.1% (inactive)
6,CCCc1[nH]nc2c1C(c1cccnc1)C(C#N)=C(N)O2 (stereo not drawn),101% (inactive)
7,O=C1CC(Sc2nnc(-c3ccccc3)o2)C(=O)N1c1ccccc1 (stereo not drawn),97.8% (inactive)
8,O=C(NNC(=O)C1CCCCC1)C(=O)NC1CCCCC1,104% (inactive)
9,Cc1ccc(/C(C#N)=C\c2ccc(N3CCOCC3)o2)cc1,98.8% (inactive)
10,N/C(Cc1ccc(Cl)c(Cl)c1)=N\OC(=O)c1cccs1,176% (active)
11,Cn1cc([N+](=O)[O-])c(C(=O)Nc2nc(-c3ccc(Cl)cc3)cs2)n1,100% (inactive)
12,CCCOc1ccc(C(=O)NNC(=S)NC(=O)c2ccccc2)cc1,114% (inactive)
13,COc1ccc(N2C(=O)c3cccc4cccc(c34)C2=O)nn1,92.6% (inactive)
14,Clc1ccc(OCCn2cnc3ccccc32)c(Cl)c1,82.6% (inactive)
15,N#C/C(=C\c1ccccn1)c1nc2ccccc2s1,506% (active)
16,COc1ccc(S(=O)(=O)NCC(=O)N(CC(=O)NCc2ccco2)Cc2ccc(F)cc2)cc1,103% (inactive)
17,Cc1cc(OCc2ccc(C(=O)NN=C3CCCC3)cc2)ccc1Cl,95.2% (inactive)
18,CCCCC(=O)NNC(=S)NC(=O)c1ccc(C)cc1,119% (inactive)
19,Cc1ccc(N2C(=O)C3C4C=CC(CNC(=S)Nc5ccc(F)cc5)(O4)C3C2=O)cc1 (stereo not drawn),110% (inactive)

# Same assay, conditions: S. cerevisiae CIT2-GFP strain, flow cytometry, 3 h; measured here: daughter cell gate; at 10 µM; stronger effect = higher value
row,SMILES,"GFP response, % of DMSO"
1,Cc1ccc(C(=O)OCC(=O)Nc2ccccc2Sc2ccccc2)cc1C,103%
2,CCCCCCc1cc2cc(-c3nnc(-c4ccccc4OC)o3)c(=O)oc2cc1O,101%
3,O=C(OCn1ncc(Br)c(Br)c1=O)c1ccc(F)cc1,108%
4,CSc1ccc(-c2cc(=O)c3ccccc3o2)cc1,81.6%
5,c1cc2c(cc1C1CCCCC1)c1c3n2CCCNC3CCC1 (stereo not drawn),96.5%
6,CCOC(=O)C1(CCCc2ccccc2)CCN(C(=O)c2cc(C)nn2CC)CC1,104%
7,Cn1cnnc1SCC(=O)Nc1nc(-c2ccc(F)cc2)cs1,103%
8,O=C1C=C(c2ccccc2)C(=O)N1Nc1ccccc1,95.4%
9,S=C(Sc1ccc(Cl)cc1)Sc1ccc(Cl)cc1,105%
10,O=C(O)c1ccc(N/N=C/c2c(F)cccc2Cl)cc1,92.7%
11,Cc1ccc(-c2csc(NC(=O)c3ccno3)n2)cc1,99.2%
12,Cc1nn(C)cc1C(C)NC(=O)c1cc(COc2ccc(F)c(F)c2)on1 (stereo not drawn),98.1%
13,CN(O)/C=c1/ccc2c(n1)C(=O)C=CC=2,150%
14,CCOc1ccc(S(=O)(=O)n2ccnc2C)cc1,103%
15,CCCCN(CC)S(=O)(=O)c1ccc(C(=O)Nc2nnc(-c3ccccc3Cl)o2)cc1,99.1%
16,Oc1c(CN2CCCCC2)cc(Br)c2cccnc12,104%
17,O=C(O)c1ccc(N/N=C/C(Br)=C/c2ccccc2)cc1,92.7%
18,Cc1ccc(NC(=O)COc2ccc(Br)cc2C)cc1,98.3%
19,CCCn1c(=O)c(C(=O)Nc2ccccc2C(=O)OCC)c(O)c2ccccc21,103%
20,N#C/C(C(=O)Nc1ccc(Cl)cc1)=C(/S)Nc1ccccc1,105%

row,SMILES,"GFP response, % of DMSO"
1,CN1/C(=C\C(=O)c2cccc(S(=O)(=O)N3CCCCC3)c2)C(C)(C)c2ccccc21,99.1%
2,CCn1c(=O)c(C(=O)NCc2ccc(OC)cc2)c(O)c2ccccc21,101%
3,C/C(=N/NS(=O)(=O)c1ccccc1)c1ccc(NC(=O)C(F)(F)F)cc1,96.4%
4,CS(=O)(=O)c1nc(-c2ccccc2)cc(C(F)(F)F)n1,101%
5,CCOc1ccc(/C=C/C(=O)c2c(O)cc(C)oc2=O)cc1,94%
6,CCCc1[nH]nc2c1C(c1cccnc1)C(C#N)=C(N)O2 (stereo not drawn),99.1%
7,O=C1CC(Sc2nnc(-c3ccccc3)o2)C(=O)N1c1ccccc1 (stereo not drawn),99.7%
8,O=C(NNC(=O)C1CCCCC1)C(=O)NC1CCCCC1,102%
9,Cc1ccc(/C(C#N)=C\c2ccc(N3CCOCC3)o2)cc1,99.2%
10,N/C(Cc1ccc(Cl)c(Cl)c1)=N\OC(=O)c1cccs1,126%
11,Cn1cc([N+](=O)[O-])c(C(=O)Nc2nc(-c3ccc(Cl)cc3)cs2)n1,97.6%
12,CCCOc1ccc(C(=O)NNC(=S)NC(=O)c2ccccc2)cc1,116%
13,COc1ccc(N2C(=O)c3cccc4cccc(c34)C2=O)nn1,93.2%
14,Clc1ccc(OCCn2cnc3ccccc32)c(Cl)c1,80.7%
15,N#C/C(=C\c1ccccn1)c1nc2ccccc2s1,433%
16,COc1ccc(S(=O)(=O)NCC(=O)N(CC(=O)NCc2ccco2)Cc2ccc(F)cc2)cc1,105%
17,Cc1cc(OCc2ccc(C(=O)NN=C3CCCC3)cc2)ccc1Cl,91.5%
18,CCCCC(=O)NNC(=S)NC(=O)c1ccc(C)cc1,114%
19,Cc1ccc(N2C(=O)C3C4C=CC(CNC(=S)Nc5ccc(F)cc5)(O4)C3C2=O)cc1 (stereo not drawn),110%
